An excerpt weighted towards active compounds, which were near 0.95% of everything screened.
Cdc25B inh – human M-phase inducer phosphatase 2 inhibition | inhibition, %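 (compounds tested at 10 µM final in the well)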 | 65,000 compounds, 0.1% hits | recombinant Cdc25B, OMFP fluorescence Ex485/Em525 | AID 368 | P30305; in the data active = inhibition above about 50%
SKBR3 24h inh – SK-BR-3 proliferation inhibitors; AID 847; SK-BR-3 viability, CellTiter-Glo ATP luminescence, 24 h; hits give low values; 41,000 compounds, 0.47% hits; viability, % at 10 µM;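 active = viability at or below the median of all test compounds minus 3 SD, in both replicates if run twice, cut at about 45% in these data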;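 note: 100% = median untreated cell wells and 0% = median positive control drug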
PKA inh – inhibitors of human protein kinase A. PKA Kemptide phosphorylation, Kinase-Glo ATP luminescence. 65,000 compounds, 0.1% hits. inhibition, % at 6 µM. AID 524;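 active = inhibition above the screen-wide mean inhibition plus 3 SD, cut at about 21% in these data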
ROCK2 inh – ROCK2 (human) kinase inhibition; O75116; purified ROCK2, Kinase-Glo ATP depletion luminescence; inhibition, % at 6 µM; 60,000 compounds, 0.35% hits;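 active = inhibition above the screen-wide mean inhibition plus 3 SD, cut at about 18% in these data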;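 note: plate controls were DMSO wells for no effect and Y-27632 control wells after no-enzyme background subtraction for full effect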
WNV NS2B-NS3 inh – inhibitors of West Nile virus NS2B-NS3 protease; P06935; WNV NS2B-NS3 protease, fluorogenic substrate Ex360/Em465; hits give low values; z-score (no concentration beside the values); 65,000 compounds, 0.18% hits; AID 577; in the data active = z-score below about -3
DUSP1 inh – human dual specificity phosphatase 1 inhibition. AID 374. 65,000 compounds, 0.15% hits. recombinant MKP-1, OMFP hydrolysis fluorescence. P28562. inhibition, %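 (compounds tested at a single concentration somewhere between 10 and 100 µM)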;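 active = inhibition above about 50%, limit read from the data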;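 note: 0% = DMSO max control wells and 100% = wells with enzyme stopped by NaOH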
Target sequence (P28562 whole entry, looked up): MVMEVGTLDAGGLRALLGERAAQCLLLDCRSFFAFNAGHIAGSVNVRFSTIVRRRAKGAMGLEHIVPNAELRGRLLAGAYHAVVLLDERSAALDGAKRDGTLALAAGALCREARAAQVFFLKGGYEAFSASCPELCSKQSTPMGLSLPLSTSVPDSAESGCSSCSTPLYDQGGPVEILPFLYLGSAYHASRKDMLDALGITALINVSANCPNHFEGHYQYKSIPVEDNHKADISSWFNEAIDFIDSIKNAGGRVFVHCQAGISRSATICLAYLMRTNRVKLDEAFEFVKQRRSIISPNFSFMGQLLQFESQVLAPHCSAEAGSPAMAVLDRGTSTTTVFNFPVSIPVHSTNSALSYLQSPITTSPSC
Active calls of the source: *; x = no result given.

SMILES	Cdc25B inh	SKBR3 24h inh	PKA inh	ROCK2 inh	WNV NS2B-NS3 inh	DUSP1 inh
Cc1cccc2cc(C#N)c(NCCNS(=O)(=O)c3ccc4c(c3)OCCO4)nc12	-1	30*	-1	-1	-0.2	15
CCOC(=O)CC(=O)CSc1nnc2sc3ccccc3n12	1	99	-1	3	-1.8	78*
CC1(C)CC(=O)C(C=NCC2CCN(C(=O)Nc3ccccc3)CC2)=C(O)C1	-3	x	0	0	-1	19
Cn1c(NC(=O)c2ccc(Br)o2)cc(=O)n(C)c1=O	-1	x	0	4	-0.37	19
CCn1c(CNC(=O)c2ccc(OC)c(OC)c2)nnc1SCC(=O)c1ccc(OC)cc1	-12	87	3	1	-1.2	9
CCSCCOC(=O)C1=C(C)NC2=C(C(=O)CCC2)C1c1coc2ccccc2c1=O (centres undefined)	-4	x	-8	-6	0.15	50*
Cc1cc(C)nc(N2CCCC(C(=O)NCCc3ccccc3F)C2)n1 (centres undefined)	-4	43*	-2	-2	1	-19
COc1cc(C)nc(Oc2ccc(OCCOc3ccc(C)cc3)nn2)n1	15	85	5	13	-8.5*	-26
Cc1csc(NC(=O)c2sc3nc(-c4cccs4)ccc3c2N)n1	2	x	6	9	-0.38	29
CC(=O)c1ccc(OCC(O)COc2ccc(C(C)=O)cc2)cc1	-10	96	17	19*	-0.17	-1
CCCC(=O)N1CCN(c2ccc(NC(=O)c3cc4ccccc4o3)cc2Cl)CC1	-23	6.2*	8	11	1.2	7
COc1cc2c(C(=O)NCc3ccc4c(c3)OCO4)cn(CC(C)C)c(=O)c2cc1OC	-1	25*	-3	4	0.17	24
COC(=O)c1ccsc1NC(=O)c1ccc2c(c1)OCCO2	-3	x	10	3	-1	9
CN(C)S(=O)(=O)c1ccc(C(=O)Nc2ccnn2C2CCCCC2)cc1	-18	x	8	5	0.98	18
Cc1ccc(NC(=O)C2CCN(S(=O)(=O)c3cccc4nonc34)CC2)nc1	-17	88	-1	0	-4.8*	2
COC(=O)c1ccc(CSc2nnc(SCc3ccc(C(=O)OC)o3)s2)o1	3	x	0	-1	-3.5*	15
Cc1c(C(=O)OCC2CCCO2)[nH]c2c1C(=O)CC(c1ccc(N(C)C)cc1)C2 (centres undefined)	-3	x	3	3	0.2	2
Nc1cc(OC(=O)c2cccs2)nn1S(=O)(=O)c1ccccc1	-6	86	7	10	-8.1*	5
CCc1cc(C(=O)Cc2ccc(F)cc2)c(O)cc1O	-5	87	0	-2	0.06	3
C=CCn1c(SCC(=O)OC)nc2sc3c(c2c1=O)CCN(C)C3	-27	113	6	6	-7.4*	-12
CCOC(=O)Cn1nnnc1CN(Cc1ccc(OC)cc1)Cc1cc2cc(C)ccc2[nH]c1=O	-14	39*	10	4	0.99	9
CSc1nsc(SCC(=O)N2CCN(c3ccccc3)CC2)n1	-10	78	9	3	2.7	24
Cc1cccc2cc(C#N)c(NCCNC(=O)NC3CCCCC3)nc12	1	100	-10	-3	1.1	-1
Brc1cccc(-c2nnc3n2CCCCC3)c1	6	109	4	-2	-0.25	-6
CN1CCN(c2nc3c(c(=O)[nH]c(=O)n3C)n2CCCSc2ncccn2)CC1	-9	100	6	4	-0.28	-13
SMILES	Cdc25B inh	SKBR3 24h inh	PKA inh	ROCK2 inh	WNV NS2B-NS3 inh	DUSP1 inh
CC1=C(C(=O)OCc2ccccc2)C(c2ccc(C)o2)C2=C(CCCC2=O)N1 (centres undefined)	-3	x	1	3	-1.1	5
NC(=O)c1c(-c2cccs2)csc1N	-3	84	16	21*	1.1	5
CCC(=O)N1CCN(c2ccc(NC(=O)c3cc4ccccc4o3)cc2Cl)CC1	-2	91	-1	10	1.2	10
COC(=O)c1[nH]c2cc(OC)ccc2c1NC(=O)c1ccc2c(c1)OCO2	-2	99	1	x	-5.6*	-4
COc1ccccc1-c1nnc(SCC(=O)NCc2c(C)c(Cl)cc(C(C)C)c2O)o1	-12	77	10	3	-0.12	13
CCCCS(=O)(=O)/C=C\C=C/S(=O)(=O)CCCC	5	38*	2	x	0.41	16
COc1ccc(C(=O)CSc2nnc(CNC(=O)c3ccc(OC)c(OC)c3)n2C)cc1	-10	103	10	7	-0.32	74*
CCc1cccc2c(C#N)cn(CC(=O)NCc3ccco3)c12	-13	105	6	5	-3.9*	14
CCN(CC)C(=O)c1sc(NC(=O)Cc2cccs2)c(C#N)c1C	2	83	5	3	-4.4*	-18
Cn1c(C(=O)OC(C(=O)NC2CCCCC2)c2ccncc2)cc2sccc21 (centres undefined)	19	67	9	0	0.49	14
Cc1cc2ncn(C(=O)c3c(-c4ccccc4Cl)noc3C)c2cc1C	-9	x	7	8	-1.1	14
O=C(NC1(C(F)(F)F)N=C2SCCN2C1=O)C1CCCCC1 (centres undefined)	-12	113	8	6	0.18	-11
COC(=O)c1cccnc1-n1c(=O)c2cccnc2n(Cc2cccc(OC)c2)c1=O	-9	x	6	4	0.6	0
Cc1cc2c(N)cccc2nn1	52*	x	-3	-2	1	8
COC(=O)c1sc2cnccc2c1N	-13	x	17	42*	1.6	7
CCOC(=O)c1sc2ncnc(N3CCN(c4ccc(OC)cc4)CC3)c2c1C	-13	76	14	5	-0.44	-23
Nc1cc(OC(=O)c2cccs2)nn1S(=O)(=O)c1ccc(F)cc1	-6	65	11	5	-5.3*	1
CN(C)c1nc2ccccc2c(N)c1-c1ccccc1	5	69	7	4	-0.02	-7
COc1cccc(C(=O)NC2(C(F)(F)F)N=C3SCCN3C2=O)c1 (centres undefined)	0	100	1	5	-4.8*	-2
Cc1nn(CC(=O)Nc2ccccc2)c(=O)c2ccccc12	-15	76	0	1	-0.73	-3
COc1ccc(C(=O)COC(=O)CSCc2c(C)noc2C)cc1OC	-1	x	3	3	0.12	9
COc1ccc(N2CCN(c3ncnc4nc[nH]c34)CC2)cc1	-7	x	16	24*	1.7	-2
O=C(O)CC1SC(=Nc2ccccc2)N(c2ccccc2)C1=O (centres undefined)	5	84	-4	x	0.77	0
CCC(C(=O)Nc1cc(C)nn1-c1nc(C)cc(C)n1)c1ccccc1 (centres undefined)	66*	60	6	4	-0.09	33

Source: PubChem BioAssay (several laboratories)
